For test [1] the following is noted: Ebola virus entry assay, green fluorescence channel.
The conditions of test [2]: Ebola virus entry assay, blue channel fluorescence.
The conditions of test [3]: Ebola virus entry assay, ratio channel.
For test [4] the following is noted: Ebola virus entry assay, green channel fluorescence.
The conditions of test [5]: Ebola virus entry assay, reporter ratio channel; Channel type: primary.
The conditions of test [6]: Ebola virus entry assay, blue channel (ratio component).

A number with no mark means an inactive call. For part of these data: Entries with a potency or affinity are not part of this list. Active and inactive are the calls of the source. No rule for the calls is given here.
For efficacy in this document: 0% is about no effect.

For the compound `CCN(CC)C(=O)N1CCN(C)CC1`, the efficacy in test [1] is -16.8%. The result in test [2], in test [3], in test [4], in test [5] and in test [6] was inactive.

With `NCCc1cnc[nH]1`, in test [1], the efficacy was 13.4%. For the same compound, the compound was classed as inactive in test [2], in test [3], in test [4], in test [5] and in test [6].

For the compound `O=C1CC2(CCCC2)CC(=O)N1CCCCN1CCN(c2ncccn2)CC1`, in test [1], the efficacy was 11.1%. Further, the outcome in test [2], in test [4] and in test [6] was inactive. The AC50 in test [3] and in test [5] was 22.4 µM (active) each time.

For `O=C(OCC(COC(=O)c1cccnc1)(COC(=O)c1cccnc1)COC(=O)c1cccnc1)c1cccnc1`, the efficacy in test [1] is -29.2%. Besides, the result in test [2], in test [3], in test [4], in test [5] and in test [6] was inactive.

As to `CCc1cccc2c(CCO)c[nH]c12`, in test [1], the efficacy is -22.1%. Besides, the call in test [2], in test [3], in test [4], in test [5] and in test [6] was inactive.

On to `CS(=O)(=O)c1ccc(-c2cn3ccccc3n2)cc1`, for which, in test [1], the efficacy was -11.6%. Further, the compound was classed as inactive in test [2], in test [3], in test [4], in test [5] and in test [6].

Take `CC(C)(C)c1nnc(NS(=O)(=O)c2ccc(N)cc2)s1`: the efficacy in test [1] was -23%. The result in test [2], in test [3], in test [4], in test [5] and in test [6] was inactive.

As to `CN1CCN(c2c(F)cc3c(=O)c(C(=O)O)cn(CCF)c3c2F)CC1`, the efficacy in test [1] was -28.9%. Moreover, the call in test [2], in test [3], in test [4], in test [5] and in test [6] was inactive.

`O=C(CCNNC(=O)c1ccncc1)NCc1ccccc1`: in test [1], the efficacy is -17%. For the same compound, the compound was called inactive in test [2], in test [3], in test [4], in test [5] and in test [6].

On to `NS(=O)(=O)c1cc2c(cc1Cl)NC(CSCc1ccccc1)=NS2(=O)=O`, for which the efficacy in test [1] is 11.6%. The result in test [2], in test [3], in test [4], in test [5] and in test [6] was inactive.

In the case of `CCCCCC1Nc2cc(C(F)(F)F)c(S(N)(=O)=O)cc2S(=O)(=O)N1` (stereo unspecified), the efficacy in test [1] was -15.8%. Besides, the result in test [2], in test [3], in test [4], in test [5] and in test [6] was inactive.

In the case of `Cc1c(Cl)cccc1Nc1ccccc1C(=O)O`, the efficacy in test [1] is 13.8%. In addition, the compound was classed as inactive in test [2], in test [3], in test [4], in test [5] and in test [6].

With `Cc1c(F)cc2c(=O)c(C(=O)O)cn3c2c1CCC3C` (stereo unspecified), the efficacy in test [1] is 17.9%. Further, the call in test [2], in test [3], in test [4], in test [5] and in test [6] was inactive.

Consider `Nc1ccn(C2CO[C@H](CO)O2)c(=O)n1` (stereo partly specified), for which the efficacy in test [1] was -24%. The compound was called inactive in test [2], in test [3], in test [4], in test [5] and in test [6].

As for `CCOC(=O)n1ccn(C)c1=S`, the efficacy in test [1] was -11.5%. Moreover, the call in test [2], in test [3], in test [4], in test [5] and in test [6] was inactive.

As for `C[C@@H](O)[C@H](N)C(=O)O`, in test [1], the efficacy is -9.88%. Besides, the compound was called inactive in test [2], in test [3], in test [4], in test [5] and in test [6].

On to `C=CCSCC1Nc2cc(Cl)c(S(N)(=O)=O)cc2S(=O)(=O)N1` (stereo unspecified), for which the efficacy in test [1] is -29.5%. Moreover, the compound was called inactive in test [2], in test [3], in test [4], in test [5] and in test [6].

As for `Nc1ccc(S(=O)(=O)Nc2nccs2)cc1`, the efficacy in test [1] is -14%. The outcome in test [2], in test [3], in test [4], in test [5] and in test [6] was inactive.

With `OC[C@]1(O)OC[C@@H](O)[C@H](O)[C@@H]1O`, in test [1], the efficacy is -31%. Moreover, the outcome in test [2], in test [3], in test [4], in test [5] and in test [6] was inactive.

Take `O=C1N(c2ccccc2)c2ccccc2C1(Cc1ccncc1)Cc1ccncc1`: the efficacy in test [1] was 21.1%. Also, the result in test [2], in test [3], in test [4], in test [5] and in test [6] was inactive.

Take `CC1(C)O[C@@H]2C[C@H]3[C@@H]4C[C@H](F)C5=CC(=O)CC[C@]5(C)[C@H]4[C@@H](O)C[C@]3(C)[C@]2(C(=O)CO)O1`: in test [1], the efficacy was 23.9%. The call in test [2], in test [3], in test [4], in test [5] and in test [6] was inactive.

Consider `C[C@H](CCC(=O)O)[C@H]1CC[C@H]2[C@@H]3C(=O)C[C@@H]4CC(=O)CC[C@]4(C)[C@H]3CC(=O)[C@]12C`, for which, in test [1], the efficacy is -7.14%. Also, the compound was called inactive in test [2], in test [3], in test [4], in test [5] and in test [6].

On to `Oc1c(I)cc(Cl)c2cccnc12`, for which the efficacy in test [1] was 46.4%. The call in test [2], in test [3], in test [4], in test [5] and in test [6] was inactive.

For `O=C(NCCc1c[nH]c2ccccc12)c1cccnc1`, in test [1], the efficacy is 15.6%. The compound was classed as inactive in test [2], in test [3], in test [4], in test [5] and in test [6].

With `CCN(CC)C(=O)c1cccc(C)c1`, the efficacy in test [1] is -20%. The outcome in test [2], in test [3], in test [4], in test [5] and in test [6] was inactive.

For the compound `CCn1ccnc1CC1COc2ccccc2O1` (stereo unspecified), the efficacy in test [1] was -17.5%. The result in test [2], in test [3], in test [4], in test [5] and in test [6] was inactive.

For the compound `CC(=O)OCC(=O)[C@@]1(O)CCC2C3CCC4=CC(=O)CC[C@]4(C)C3[C@@H](O)C[C@@]21C` (stereo partly specified), in test [1], the efficacy was -12.5%. Also, the call in test [2], in test [3], in test [4], in test [5] and in test [6] was inactive.

In the case of `CC1(C)S[C@@H]2[C@H](N=CN3CCCCCC3)C(=O)N2[C@H]1C(=O)O`, the efficacy in test [1] is -47.1%. The result in test [2], in test [3], in test [4], in test [5] and in test [6] was inactive.

With `COC(=O)C1=C(C)NC(COC(N)=O)=C(C(=O)OC(C)C)C1c1cccc(Cl)c1Cl` (stereo unspecified), the efficacy in test [1] is 27.1%. Further, the compound was called inactive in test [2], in test [4] and in test [6]. The AC50 in test [3] and in test [5] was 22.4 µM (active) in each case.

Regarding `O=C(O)c1ccc(OCCCOc2ccc(C(=O)O)cc2)cc1`, the efficacy in test [1] was 11.3%. In addition, the compound was classed as inactive in test [2], in test [3], in test [4], in test [5] and in test [6].

Take `N[C@H](Cc1c[nH]c2ccccc12)C(=O)O`: the efficacy in test [1] was 29.9%. For the same compound, the result in test [2], in test [3], in test [4], in test [5] and in test [6] was inactive.

The AC50 is the concentration at which the activity in the assay is half-maximal.

The values are drawn from PubChem BioAssay (NCATS).
